Assay [1] in a line: NCI Yeast Anticancer Drug Screen. Data for the rad50 strain (AID 155).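 Further: 0% = growth of vehicle-only cultures of the same strain.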 Particulars: S. cerevisiae rad50 strain growth inhibition; at 50.0 µM; stronger effect = higher value. Put shortly:
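Inhibition values express reduced yeast growth in compound-treated cultures relative to vehicle-treated controls.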

Assay [2] can be described thus: NCI Yeast Anticancer Drug Screen. Data for the mec2-1 strain (AID 157). Conditions: S. cerevisiae mec2-1 strain, at 50.0 µM, stronger effect = higher value. Put shortly: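 Compounds were applied to mec2-1 yeast cells. Their growth was then compared with that of vehicle-treated cultures to give growth inhibition.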
The nature of assay [3]: NCI Yeast Anticancer Drug Screen. Data for the sgs1 mgt1 strain (AID 161).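 Further: 0% = growth of cultures given vehicle only.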 Conditions: S. cerevisiae sgs1 mgt1 strain, at 50.0 µM, stronger effect = higher value. In a few lines: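 Growth of a repair-deficient yeast mutant was monitored after compound treatment and expressed as inhibition relative to vehicle-treated cultures.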
Assay [4] can be described thus: NCI Yeast Anticancer Drug Screen. Data for the cln2 rad14 strain (AID 165).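 Further: 0% = growth equal to vehicle treated cultures.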 Particulars: S. cerevisiae cln2 rad14 strain, at 50.0 µM, stronger effect = higher value. In a few lines:
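Strain: cln2 rad14 yeast, altered in cell cycle control and DNA damage repair. Read-out: growth inhibition vs vehicle.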

Assay [5] is described as follows: NCI Yeast Anticancer Drug Screen. Data for the bub3 strain (AID 167). Conditions: S. cerevisiae bub3 mutant strain, at 50.0 µM, stronger effect = higher value. Put shortly: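 Steps: expose the mutant yeast strain to compound; grow alongside vehicle-treated cultures; measure growth; express inhibition against the vehicle cultures.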
The nature of assay [6]: NCI Yeast Anticancer Drug Screen. Data for the mlh1 rad18 strain (AID 175). Particulars: S. cerevisiae mlh1 rad18 strain growth inhibition; at 50.0 µM; stronger effect = higher value. Put shortly:
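A repair-deficient yeast strain is exposed to test compound, and growth is scored relative to vehicle-treated controls.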

The structures appear in SMILES notation. About 79,000 compounds went through this panel and 15% of them were active in at least one assay; those are over-represented in the sample as a whole. Values without a mark were called inactive. Activity calls are given as the source filed them. No stated cut-off is given here; in the data, active means growth inhibition above about 70%; inactive means the rest.

Regarding `[C-]#[N+]C1(c2ccccc2)C2CC3CC(C2)CC1C3` (stereo unspecified), the growth inhibition in assay [1] was -1.7%; in assay [2], -7.05%; in assay [3], -4.35%; in assay [4] it was -16.9%; in assay [5] it was -4.25%; in assay [6], 9.35%.
Take `CC(C)=C1C2C=CC1C(CO)C2CO` (stereo unspecified): the growth inhibition in assay [1] was 9.8%; in assay [2] it was -4.4%; in assay [3], -3.95%; in assay [4], -64%; in assay [5], 2.2%; in assay [6], 10.8%.
Consider `CCC[N+](CCC)=c1ccc2nc3c(C)cc(N(CC)CC)cc3sc-2c1`, for which the growth inhibition in assay [1] is -60.6%; in assay [2], -6.45%; in assay [3] it was -20.6%; in assay [4], -126%; in assay [5], -130%; in assay [6], -39.2%.
Turning to `CCOC(=O)C1=CN(C)C=C(Br)C1C#N` (stereo unspecified), the growth inhibition in assay [1] is -2.2%; in assay [2], 10.1%; in assay [3] it was 4.55%; in assay [4], 6.45%; in assay [5], 8.1%; in assay [6], -4.75%.
Regarding `O=c1cc(-c2cccc3ccccc23)[nH]c2ncccc12`, the growth inhibition is -13.3% in assay [1]; -10.7% in assay [2]; -21.9% in assay [3]; 13.9% in assay [4]; -9.3% in assay [5]; -29.5% in assay [6].
For `CCCCN=C1Nc2nc(=NCCCC)nc3c(Br)cc(Br)c(n23)N1`, the growth inhibition in assay [1] is 37.2%; in assay [2] it was 20.2%; in assay [3], 5.4%; in assay [4] it was 23.4%; in assay [5] it was -4.9%; in assay [6], 21.9%.
With `CN(C)C1C(CO)OC(n2cnc3c(N)ncnc32)C1O` (stereo unspecified), the growth inhibition in assay [1] is 21.2%; in assay [2], 12.8%; in assay [3] it was -19.4%; in assay [4], 22%; in assay [5] it was -11.8%; in assay [6], -82.2%.
With `CCCCCCCOC(=O)c1ccccc1Cl`, the growth inhibition was 7.3% in assay [1]; -10.1% in assay [2]; 23.4% in assay [3]; -6.7% in assay [4]; 13.9% in assay [5]; 2% in assay [6].
Take `O=[N+]([O-])c1cc(Cl)c(Cl)c(Cl)c1Cl`: the growth inhibition in assay [1] was 17.1%; in assay [2], 3.4%; in assay [3] it was -1%; in assay [4], 14.8%; in assay [5], 7.3%; in assay [6], 31.4%.
As to `CC1(C)N=C(N)N=C(N)N1c1cccc(CCC(=O)Nc2cccnc2)c1`, the growth inhibition in assay [1] is 19.4%; in assay [2] it was 1.4%; in assay [3] it was 5.2%; in assay [4], 9.05%; in assay [5] it was -4.5%; in assay [6] it was -6.3%.
Consider `CCOC(=O)C(=O)Nc1ccccc1C(C)C`, for which the growth inhibition in assay [1] is 12.4%; in assay [2] it was 6.05%; in assay [3] it was 0.2%; in assay [4], -7.15%; in assay [5], -9%; in assay [6], 6.35%.
Regarding `NC1(c2ccccc2)CON=C(c2ccccc2)C1` (stereo unspecified), the growth inhibition in assay [1] was 17.2%; in assay [2], 5.85%; in assay [3], -5.8%; in assay [4] it was -15.8%; in assay [5], 1.4%; in assay [6] it was 16.9%.
Turning to `O=[N+]([O-])c1ccc(-c2csc(N=Nc3c(O)[nH]c4ccccc34)n2)cc1`, the growth inhibition is -31.2% in assay [1]; -20.2% in assay [2]; -22.4% in assay [3]; -16.7% in assay [4]; -31.4% in assay [5]; -46.4% in assay [6].
Consider `Oc1ccccc1C=Nc1ccc(N2CCOCC2)cc1`, for which the growth inhibition in assay [1] was 2.65%; in assay [2], -3.7%; in assay [3], 10.1%; in assay [4], -4.2%; in assay [5], 2.05%; in assay [6], -2.35%.
For the compound `O=C1C=CC(=Nc2ccc(OC(=O)c3ccccc3)cc2)C=C1`, the growth inhibition in assay [1] was 9.9%; in assay [2], -4.95%; in assay [3], 1.45%; in assay [4], -35%; in assay [5], -3.8%; in assay [6], 9.35%.
Regarding `CN1C(C)(C)CC(CN2c3ccccc3Sc3ccccc32)C1(C)C` (stereo unspecified), the growth inhibition is 34.2% in assay [1]; 6.8% in assay [2]; 37.9% in assay [3]; -19.3% in assay [4]; 27.9% in assay [5]; 45.2% in assay [6].
Consider `OCC(CO)=C1c2ccccc2-c2ccccc21`, for which the growth inhibition in assay [1] is 11%; in assay [2] it was -6.2%; in assay [3] it was -8.15%; in assay [4], -28.8%; in assay [5] it was -1.5%; in assay [6], 5.55%.
For `NNc1cn[nH]c(=O)c1Cl`, the growth inhibition in assay [1] was -16.6%; in assay [2], -28.2%; in assay [3], -10.1%; in assay [4] it was 4.4%; in assay [5], -3.85%; in assay [6], -26.4%.
On to `Nc1ncnc2c1ncn2C1CCC(CP(=O)(O)O)C1` (stereo unspecified), for which the growth inhibition is -6.85% in assay [1]; -25.4% in assay [2]; -23.4% in assay [3]; -29.4% in assay [4]; -5.45% in assay [5]; -0.1% in assay [6].
As to `O=C(OCCCl)Oc1c(Cl)cc([N+](=O)[O-])cc1[N+](=O)[O-]`, the growth inhibition in assay [1] is 99.6% (active); in assay [2], 99.8% (active); in assay [3] it was 99.7% (active); in assay [4] it was 99% (active); in assay [5], 99.2% (active); in assay [6] it was 99.5% (active).
For the compound `ClSC(c1ccccc1)(c1ccccc1)c1ccccc1`, the growth inhibition was 20.2% in assay [1]; 8.9% in assay [2]; 57.6% in assay [3]; 10.6% in assay [4]; -30.9% in assay [5]; 33.4% in assay [6].
